Tau fibril ThT: blocks human tau fibril formation measured by thioflavin T | P10636 | recombinant tau K18 P301L, heparin-induced fibrillization, ThT fluorescence | Potency, µM (highest dose often 57.4 µM), most hits filed as inhibitors | 2.1% of 270,000 active | AID 1460; also: nearly all actives have a fitted effect of over 55% in size
Target sequence (P10636 561-689 P618L limits assumed): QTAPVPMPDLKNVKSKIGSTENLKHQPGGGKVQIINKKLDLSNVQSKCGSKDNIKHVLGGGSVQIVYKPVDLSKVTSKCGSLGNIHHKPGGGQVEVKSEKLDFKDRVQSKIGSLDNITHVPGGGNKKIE
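Heparin-induced (20 uM) aggregation of recombinant human K18 P301L tau, 15 uM unlabeled with 0.24 uM labeled, pH 7 acetate buffer, 6 hr at 37 C with compound. Fibrils quantified by 30 uM ThT fluorescence after 1 hr ambient incubation.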
Tau fluor counter: counter-screen for tau fibril formation inhibitors | tau K18 P301L (four-repeat tau fragment) Alexa594 fluorescence, heparin fibrillization | Potency, µM (top dose mostly 57.7 µM) | 0.93% of 280,000 active | AID 1463; also: nearly all actives have a fitted effect of over 55% in size
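Human K18 P301L tau (15 uM unlabeled plus 0.24 uM Alexa 594-labeled, final) in 100 mM sodium acetate pH 7 was mixed with compound and 20 uM heparin and incubated 6 hr at 37 C.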
Tau FP inhib: inhibitors of human tau fibril formation; P10636; K18 P301L tau heparin fibrillization, Alexa594 FP, 6 h; Potency, µM (titrated, usually from 57.7 µM), most hits filed as inhibitors; 0.39% of 280,000 active; AID 1468; also: nearly all actives have a fitted effect of over 55% in size
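Steps: dispense K18 P301L tau (15 uM plus 0.24 uM Alexa 594 tracer, final) in pH 7 sodium acetate; add compound; add heparin (20 uM final); incubate 6 hr, 37 C; add ThT (30 uM final); after 1 hr ambient, read FP.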
Sfp PPTase inh: Sfp phosphopantetheinyl transferase inhibition. Q9F4F7. Biochemical Sfp PPTase activity, qHTS. Potency, µM, usual class: inhibitors. 3.5% of 310,000 active. AID 1490;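 also: the enzyme is Sfp with the accession as filed and its product quenches rhodamine fluorescence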
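With Hepes-Na pH 7.6 buffer containing 10 mM MgCl2, Sfp (15 nM) modified BHQ-2-YbbR (12.5 uM) using rhodamine-CoA (5 uM). Two reads 30 minutes apart at 525/598 nm yielded each well's rate.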
Coupling enz: coupling enzyme interference in Giardia aldolase counter-screen. AID 2472. activity change, negative = inhibition, % at 58.2 µM, hits read low. 0.67% of 290,000 active. coupling enzyme system counterscreen, AmpLite Red fluorescence; in the data active = activity change below about -30%
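Compounds tested against the coupling enzymes alone at 57.5 uM final; readout was AmpLite Red fluorescence (525/598 nm) after 20 min at RT.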
A number is an active result; n = inactive; u = inconclusive; x = not tested or not shown; ! = not active in a repeat; [ ] = remark or other dose. Compounds with a hit are over-represented: about 5.2% of the library has one in this group of screens. Unless noted, calls follow the shape of the dose curve; as a rule, active = well fitted curve in the direction sought with a large enough effect; inconclusive = small, poorly fitted or top-dose-only effect, or another doubt; inactive = no such curve, though single readings can be large; an effect the other way counts as inactive or inconclusive.

SMILES	Tau fibril ThT	Tau fluor counter	Tau FP inhib	Sfp PPTase inh	Coupling enz
C[C@H]1Cc2c(COc3ccccc3)nc3c(c2CO1)CN(C(=O)NCCc1c[nH]c2ccccc12)CC3	n[11.5 µM]	n[11.6 µM]	n[11.6 µM]	n	n
N[C@@H](Cc1cc(CP(=O)(O)O)cc(-c2ccccc2Cl)c1)C(=O)O	n	n	n	8.9µM	n
COc1ccc(N(Cc2cc(=O)[nH]c3ccccc23)C(=O)c2ccco2)cc1	n	n	n	56µM	n
Cc1nn(-c2ccc(F)cc2)c(-n2cccc2)c1C(=O)NCCCN1CCN(c2cccc(Cl)c2)CC1	u	n	n	x	x
C1=CC2CC1CC2CN1CCN(c2ccccc2)CC1 (stereo not drawn)	n	n	n	n	n
Cc1ccc2[nH]c(C)c(/C=N/Nc3nc4ccccc4s3)c2c1	14.1µM	10µM[quencher]	u	n	n
CCC(=O)Nc1ccc(C(=O)CSc2nnc(-c3ccc(O)cc3)n2CC2CCCO2)cc1 (stereo not drawn)	n	n	n	79µM	n
COc1cc2c(cc1OC)C1N(CC2)C(=O)CCC12C(=O)CCCC2=O (stereo not drawn)	n	n	n	u	n
O=c1cc(COc2ccc(Cl)cc2Cl)nc2scc(-c3ccccc3)n12	n	n	n	x	x
CCCCN(CC)Cc1ccc(CNC(=S)Nc2ccc(C)cc2Cl)o1	n	n	n	n	n
c1ncc(CCCC2CCNCC2)[nH]1	x	x	x	n	n
Cn1ccc(=S)c2ccccc21	u	n	n	35µM	n
COc1ccc(CNC(=O)CCNS(=O)(=O)c2ccc3c(c2)CCCC(=O)N3)cc1	n	n	n	x	x
CN(C)CCNC(=O)/C(=C/c1ccc(-c2ccc(Cl)cc2Cl)o1)NC(=O)c1ccccc1	u	n	n	40µM	n
O=C(CSc1nnc2c(n1)[nH]c1ccccc12)Nc1cccc(S(=O)(=O)N2CCOCC2)c1	n	u	n	79µM	n
Cc1cccc(C)c1NC(=O)Cc1cccs1	x	x	x	n	n
Oc1ccc(Br)cc1C=Nc1ccc(Cl)cc1	n	n	n	n	n
Cc1ccc(N2C(S)=C(C#N)C(=O)NC2c2ccco2)cc1 (stereo not drawn)	u	n	u	n	n
COc1ccc(-c2nn3c(=O)cc(CN4CCN(C(=O)c5ccc(C(C)(C)C)cc5)CC4)nc3s2)cc1	u	n	n	x	x
O=C(O)CSc1c(-c2ccccc2)c2cc(Cl)ccc2[nH]c1=O	n	n	u	71µM	n
NC(=S)N/N=C/c1ccccc1[N+](=O)[O-]	n	n	n	4.5µM	n
COc1ccc(NC(=O)CCCn2nc(C)c3sc4ccccc4c3c2=O)cc1	n	n	n	x	x
CN(C)c1ccc(S(=O)(=O)NCC(=O)OCC(=O)Nc2cc(Cl)cc(Cl)c2)cc1[N+](=O)[O-]	28.2µM	u	u	n	n
CCCc1cnc2c(c1SCC(=O)N1CCC(C)CC1)c(=O)n(C)c(=O)n2C	n	n	n	x	x
CCNC(=S)N/N=C/c1ccccc1[N+](=O)[O-]	n	n	n	n	n
SMILES	Tau fibril ThT	Tau fluor counter	Tau FP inhib	Sfp PPTase inh	Coupling enz
Cc1cc(C(=O)Nc2ccccc2C)c2ccccc2n1	x	x	x	n	n
O=C(Nc1ccncc1)Nc1cccc(C(F)(F)F)c1	x	x	x	n	n
CN(CCCNC(=O)Cn1ncc2c([nH]c3ccccc32)c1=O)Cc1ccccc1	n	n	n	x	x
O=C(Cc1ccc(Cl)cc1)c1c(O)cc(O)cc1O	u	16µM[quencher]	n	n	n
Cc1c(NC(=O)Nc2ccc(Br)cc2F)sc2nc3n(c(=O)c12)CCC(C)CC3 (stereo not drawn)	n	n	n	x	x
CCN(CCCNC(=O)CCNC(=O)Cn1ccc2ccccc2c1=O)c1ccccc1	n	n	n	n	n
CN(C)/C=N/C(=S)Nc1ccccc1F	n	n	n	n	n
Cc1cccc(NC(=S)N2CCOCC2)c1C	n	n	n	71µM	n
CCC(Sc1nc2cc(OC)c(OC)cc2c(=O)n1Cc1ccc(Cl)cc1)C(=O)NCCOC (stereo not drawn)	n	n	n	x	x
COc1cc(NC(=O)Cn2cc(S(=O)(=O)N3CCC(C)CC3)c3ccccc3c2=O)cc(OC)c1OC	n	u	u	x	x
O=C1c2ccccc2C(=O)N1OS(=O)(=O)c1ccccc1	u	n	u	10µM	n
COc1ccccc1C(CCN(Cc1cccs1)C(C)=O)c1ccco1 (stereo not drawn)	u	n	n	20µM	n
COC(=O)[C@@H]1CC2=CC(=O)CC[C@]2(C)[C@@]23O[C@@H]2C[C@@]2(C)[C@H](CC[C@@]24CCC(=O)O4)[C@@H]13	n	n	n	n	n
Cc1cc(-c2nn(-c3ccccc3F)cc2CN2CCCC(CO)C2)c(C)s1 (stereo not drawn)	7.9µM	n	n	n	n
O=C(Nc1cccs1)Nc1c(F)c(F)c(F)c(F)c1F	n	n	n	45µM	n
COc1ccc(N2C(=O)/C(=C/N(C)C)NC2=S)cc1	n	n	n	56.2µM	n
Cc1ccc(C(=O)NC(=S)/C=C2\N(C)c3ccccc3C2(C)C)cc1	10µM	n	n	u	n
O=C(O)CSc1cc(NS(=O)(=O)c2ccc(Br)cc2)c2ccccc2c1O	x	x	x	40µM	-44
Cc1sc2nc(-c3ccccn3)[nH]c(=O)c2c1-c1ccccc1	n	n	n	17.8µM	n
O=C(COc1ccccc1)NC(=S)N1CCc2ccccc21	n	n	n	n	n
COc1ccc(Nc2nc(Nc3ccc(OC)cc3OC)nc(N3CCN(C)CC3)n2)c(OC)c1	u	10µM[quencher]	u	u	n
CCc1c(C)sc2c1CCN(Cc1ccccc1F)C2c1ccccc1 (stereo not drawn)	u	n	n	x	x
CN(C)c1nc(N)nc(/C(C#N)=C/C2CC3C=CC2C3)n1 (stereo not drawn)	n	n	n	56µM	-33
CCC(=O)N1CCc2cc(Br)cc(S(=O)(=O)NCCc3ccccc3Cl)c21	n	u	n	x	x
Cc1n[nH]c(C)c1N=Nc1ccc(Br)cc1	11.2µM	n	n	n	n
SMILES	Tau fibril ThT	Tau fluor counter	Tau FP inhib	Sfp PPTase inh	Coupling enz
Cc1ccc2nc3c(nc2c1C)C(O)=C3O	x	u	u	n	n
COc1ccc(-c2n[nH]c(C)c2-c2ccc(Cl)cc2)c(O)c1	u	20µM[quencher]	n	n	n
NC(=O)C1CCN(C(=S)c2ccc(-c3ccc(Br)cc3)o2)CC1	u	n	n	16µM	-33
COc1ccc2c(Sc3ccc(Cl)cc3)c(C(=O)N3CCCCC3)[nH]c2c1	u	n	n	x	x
COc1ccc2nc(NC(=O)c3nc(S(=O)(=O)Cc4ccccc4)ncc3Cl)sc2c1	8.9µM	u	n	x	x
OCc1cc2c(cn1)[nH]c1ccccc12	n	n	n	n	x
CCOC(=O)c1cccc(NC(=O)CCS(=O)(=O)c2ccc3c(c2)CC(=O)N3C)c1	n	n	n	x	x
CCN1CCN(C(c2ccc(F)cc2)c2c(O)cc(C)n(CCOC)c2=O)CC1 (stereo not drawn)	u	n	n	x	x
N#C/C(=C\c1cc(O)c(O)c(O)c1)C(N)=O	u	n	n	3.55µM	-48.8
Cc1cccc(C(=O)N/N=C/c2ccccn2)c1	n	n	n	45µM	n

From PubChem
